# PubChem BioAssay
# “And” between values parts separate entries of the source, which are not always exact repeats. Equal values may be shown once. The source made the active and inactive calls. Cut-off read from the data, not from the text of the source, unless noted: active = inhibition above about 80%; inactive = the rest.
# Legend:
# [1] = sensitizers of A549 cells to miR-34 induction, primary screen, imaging, A549 dox-inducible miR-34, nuclei and caspase counts (AID 1347080;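 active = compounds whose cell count with miR-34 switched on is under 0.7 times the count with it off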); conditions: A549 miR-34 inducible, Hoechst nuclei count, 48 h
# [2] = survival rescue of mitochondrial mutant cells in low glucose, primary screen, MELAS cybrids, Rieske KO mouse fibroblasts, CellTiter-Glo (AID 1508586;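 active = mean z-score across replicates of 1.96 or higher in either the MELAS or the Rieske mutant cell line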;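 note: z relative to plate mean and SD of compound and empty wells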)
# [3] = target: NAD(+) hydrolase SARM1 (Homo sapiens) (UniProt Q6SZW1); experiment: SARM1 TIR NADase inhibitors, cell lysate, NAD-Glo luminescence (AID 1508614;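 active = compound whose remaining NAD level is above about 45 nM, limit read from the data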;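 note: higher remaining NAD means stronger inhibition of SARM1 NADase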); conditions: SAM-TIR HEK293T lysate NADase, at 1 µM, stronger effect = higher value
# NAD(+) hydrolase SARM1 (Homo sapiens), sequence (Q6SZW1 whole entry, looked up): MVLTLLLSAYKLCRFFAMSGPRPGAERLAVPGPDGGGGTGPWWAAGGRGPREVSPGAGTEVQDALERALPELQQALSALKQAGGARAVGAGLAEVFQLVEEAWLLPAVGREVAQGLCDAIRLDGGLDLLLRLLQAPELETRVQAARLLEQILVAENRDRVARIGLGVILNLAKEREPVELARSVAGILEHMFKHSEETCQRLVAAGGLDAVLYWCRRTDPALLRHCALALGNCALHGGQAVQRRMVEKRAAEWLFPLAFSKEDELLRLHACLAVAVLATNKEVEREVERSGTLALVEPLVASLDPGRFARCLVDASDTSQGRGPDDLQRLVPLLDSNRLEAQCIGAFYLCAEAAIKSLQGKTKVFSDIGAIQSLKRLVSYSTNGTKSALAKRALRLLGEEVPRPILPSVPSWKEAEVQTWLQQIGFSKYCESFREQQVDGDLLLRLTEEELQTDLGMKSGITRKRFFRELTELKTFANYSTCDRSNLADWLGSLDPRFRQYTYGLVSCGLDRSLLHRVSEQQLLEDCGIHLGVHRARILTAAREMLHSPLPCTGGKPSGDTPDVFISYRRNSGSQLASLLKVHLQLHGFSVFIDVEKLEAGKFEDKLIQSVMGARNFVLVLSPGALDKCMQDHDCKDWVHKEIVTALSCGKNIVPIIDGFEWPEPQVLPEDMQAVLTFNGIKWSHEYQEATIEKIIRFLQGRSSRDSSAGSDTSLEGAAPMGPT
# [4] = viability rescue of complex I mutant cybrids, primary screen, cell-based, galactose medium, ATP luminescence (AID 1645843;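 active = z-score of at least 1.8 in each of two replicates, scored against plate mean and spread of sample wells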;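 note: positive z means more ATP and so rescue of galactose-driven cybrid death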); conditions: complex I mutant cybrid cells, 72 h, stronger effect = higher value
# [5] = LFS_MB_P medulloblastoma growth inhibition, cell-based, chromothripsis tumors, cisplatin or BGB combos (AID 1671449); conditions: LFS_MB_P medulloblastoma cells;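 note: cells exposed for 96 hours; 0% = vehicle DMSO and 100% = killing by high DMSO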
# [6] = HDN33 neuroblastoma growth inhibition, cell-based, chromothripsis tumors, cisplatin or BGB combos (AID 1671450); conditions: HDN33 neuroblastoma cells, stronger effect = higher value;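 note: cells exposed to compound for four days; 0% = vehicle DMSO and 100% = cell killing by high DMSO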
# [7] = ICB984 medulloblastoma cell growth inhibition, synergistic combos for chromothripsis tumors, cisplatin or BGB combos (AID 1671451; call rule not given here;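 note: cells exposed for 96 hours before readout; 0% = vehicle DMSO and 100% = killing by high DMSO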); conditions: ICB984 medulloblastoma cells, drug combinations, stronger effect = higher value
# [8] = LFS_MB_1R medulloblastoma cell growth inhibition, synergistic combos for chromothripsis tumors, cisplatin or BGB combos (AID 1671452); conditions: LFS_MB_1R medulloblastoma cells, stronger effect = higher value;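 note: cells exposed for 96 hours before readout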
# [9] = HTB85 osteosarcoma cell growth inhibition, synergistic combos for chromothripsis tumors, BGB or cisplatin IC20 combos (AID 1671453); conditions: HTB85 osteosarcoma cells, drug combinations, stronger effect = higher value;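 note: cells exposed for 96 hours before readout; 0% = vehicle DMSO and 100% = high DMSO killing control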
# [10] = CRL2098 osteosarcoma cell growth inhibition, synergistic combos for chromothripsis tumors, BGB or cisplatin IC20 combos (AID 1671454); conditions: CRL2098 osteosarcoma cells, drug combinations, stronger effect = higher value;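 note: cells exposed for 96 h before readout; 0% = vehicle DMSO and 100% = killing by high DMSO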
# [11] = HD-MB03 medulloblastoma cell growth inhibition, synergistic combos for chromothripsis tumors, BGB or cisplatin IC20 combos (AID 1671455; in the data active = inhibition above about 83%;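 note: 0% = vehicle DMSO and 100% = high DMSO as cytotoxic control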); conditions: HD-MB03 medulloblastoma cells, stronger effect = higher value
# [12] = target: Mitogen-activated protein kinase 7 (Homo sapiens) (UniProt Q13164); experiment: ERK5 transactivation activators in reporter cells, primary screen, cell-based, HTS (AID 1508626;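 active = luciferase signal above three times the same-plate solvent-only control wells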;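 note: luciferase driven by Gal4-ERK5 fusion binding five Gal4 sites before minimal TATA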); conditions: HeLa Gal4-ERK5 transactivation, 18 h, at 5 µM, stronger effect = higher value
# Mitogen-activated protein kinase 7 (Homo sapiens), sequence (Q13164 whole entry, looked up, the tested form may be a part): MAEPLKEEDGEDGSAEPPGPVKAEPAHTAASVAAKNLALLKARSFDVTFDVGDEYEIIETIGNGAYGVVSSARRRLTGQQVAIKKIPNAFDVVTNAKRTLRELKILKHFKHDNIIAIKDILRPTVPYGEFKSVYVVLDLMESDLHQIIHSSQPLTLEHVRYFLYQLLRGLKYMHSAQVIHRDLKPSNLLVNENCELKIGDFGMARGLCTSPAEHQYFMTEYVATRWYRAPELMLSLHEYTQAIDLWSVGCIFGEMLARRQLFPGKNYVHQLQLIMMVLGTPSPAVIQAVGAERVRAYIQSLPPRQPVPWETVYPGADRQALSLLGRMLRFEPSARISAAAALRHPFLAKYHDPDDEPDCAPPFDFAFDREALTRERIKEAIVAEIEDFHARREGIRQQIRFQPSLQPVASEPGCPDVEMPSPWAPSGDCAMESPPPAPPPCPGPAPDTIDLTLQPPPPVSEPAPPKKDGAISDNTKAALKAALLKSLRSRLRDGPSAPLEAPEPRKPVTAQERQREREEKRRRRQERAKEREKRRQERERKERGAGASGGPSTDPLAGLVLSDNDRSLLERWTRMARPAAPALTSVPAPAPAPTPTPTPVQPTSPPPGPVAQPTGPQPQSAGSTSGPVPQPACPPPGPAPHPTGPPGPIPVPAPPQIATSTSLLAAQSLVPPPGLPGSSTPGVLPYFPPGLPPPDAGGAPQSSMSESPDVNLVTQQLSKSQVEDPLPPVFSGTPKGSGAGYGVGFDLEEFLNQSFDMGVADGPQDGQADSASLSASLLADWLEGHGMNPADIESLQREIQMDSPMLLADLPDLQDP
# [13] = stronger effect = lower value, cell number ratio, induced over uninduced
# [14] = measured here: relative caspase fold change +Dox/-Dox
# [15] = measured here: total cells with miR-34 induction, stronger effect = lower value
# [16] = measured here: total cells without miR-34 induction
# [17] = MELAS cybrid survival, CellTiter-Glo 48 h, stronger effect = higher value
# [18] = Rieske KO mouse fibroblast survival, CellTiter-Glo 72 h
# [19] = measured here: combination with BGB IC40, at 0.05 µM
structure (smiles),measurement,setting,value
CC(C)(C(=O)c1cccnc1)c1cccnc1,fold change,[1]; [13],0.962 (inactive) and 0.83 (inactive) and 0.921 (inactive)
same,fold change,[1]; [14],1.43 and 1.26 and 2.87
same,cell count,[1]; [15],10400 and 8590 and 12100
same,cell count,[1]; [16],10800 and 10300 and 13100
same,z-score,[2]; [17],0.55 (inactive)
same,z-score,[2]; [18],0.502
same,remaining NAD,[3],100 nM (active)
same,z-score,[4],0.18 (inactive)
Nc1nc2c(ncn2CCC(CO)CO)c(=O)[nH]1,fold change,[1]; [13],0.945 (inactive) and 0.956 (inactive) and 0.874 (inactive)
same,fold change,[1]; [14],1.67 and 0.466 and 0.841
same,cell count,[1]; [15],10200 and 9130 and 9970
same,cell count,[1]; [16],10800 and 9540 and 11400
same,z-score,[2]; [17],-0.249 (inactive) and -1.06 (inactive) and -0.78 (inactive)
same,z-score,[2]; [18],-0.179 and 0.138 and 0.0729
same,remaining NAD,[3],10 nM (inactive)
same,z-score,[4],0.83 (inactive) and 0.595 (inactive)
same,inhibition,"[5]; at 0.5 µM, stronger effect = higher value",-31.4% (inactive) and 10.2% (inactive)
same,inhibition,"[5]; measured here: combination with BGB IC20, at 0.005 µM",18% and -5.86%
same,inhibition,"[5]; measured here: combination with BGB IC40, at 0.005 µM",-15.5% and -23.1%
same,inhibition,[5]; [19],-8% and -22.9%
same,inhibition,"[5]; measured here: combination with cisplatin, at 0.5 µM, stronger effect = higher value",-43% and 6.39%
same,inhibition,"[5]; measured here: combination with cisplatin, at 5 µM, stronger effect = higher value",-0.859% and -46.3%
same,inhibition,"[6]; BGB combo, at 5 µM",-37% and 3.74%
same,inhibition,[6]; at 0.5 µM,-21.5% (inactive) and -13.7% (inactive)
same,inhibition,"[6]; cisplatin combo, at 5 µM",-35.4% and 5.76%
same,inhibition,"[6]; measured here: with BGB IC20 combination, at 0.5 µM",-20.3% and -5.75%
same,inhibition,"[6]; measured here: with cisplatin IC20 combination, at 0.5 µM",-28.1% and -7.91%
same,inhibition,"[6]; single agent, at 5 µM",-23.7% and -10.4%
same,inhibition,"[7]; BGB IC20 combo, at 0.005 µM",6.03% and -7.22%
same,inhibition,"[7]; BGB IC40 combo, at 0.005 µM",-30.8% and -8.59%
same,inhibition,"[7]; BGB IC40 combo, at 0.05 µM",-28.9% and 4.12%
same,inhibition,[7]; at 0.5 µM,-31.2% (inactive) and -13.2% (inactive)
same,inhibition,"[7]; cisplatin combo, at 0.05 µM",-34.1% and 1.44%
same,inhibition,"[7]; cisplatin combo, at 0.5 µM",-50.7% and 4.42%
same,inhibition,"[7]; cisplatin combo, at 5 µM",-20.3% and -61.9%
same,inhibition,"[7]; measured here: 5 uM single agent, at 5 µM",6.97% and -17.4%
same,inhibition,[8]; at 0.5 µM,-19.7% (inactive) and -18.4% (inactive)
same,inhibition,[8]; [19],-23.5% and -18.9%
same,inhibition,"[8]; measured here: combination with cisplatin, at 0.5 µM",-56.8% and -22.6%
same,inhibition,"[8]; measured here: combination with cisplatin, at 5 µM",-7.78% and -27.3%
same,inhibition,[9]; at 0.5 µM,-21.5% (inactive) and -5.99% (inactive)
same,inhibition,"[9]; measured here: with BGB IC20, at 0.5 µM",-16.4% and -34.5%
same,inhibition,"[9]; measured here: with BGB IC20, at 5 µM",-7.68% and -31%
same,inhibition,"[9]; measured here: with cisplatin IC20, at 0.5 µM",-24.9% and -1.09%
same,inhibition,"[9]; measured here: with cisplatin IC20, at 5 µM",-9.05% and -28%
same,inhibition,"[9]; single agent, at 5 µM",-16.3% and 0.079%
same,inhibition,[10]; at 0.5 µM,-37% (inactive) and -44.9% (inactive)
same,inhibition,"[10]; measured here: combination with BGB at IC20, at 0.5 µM",-37.8% and -1.8%
same,inhibition,"[10]; measured here: combination with cisplatin at IC20, at 0.5 µM",-13.5% and -79.6%
same,inhibition,[11]; at 0.5 µM,-6.81% (inactive) and 1.52% (inactive)
same,inhibition,"[11]; measured here: combo with BGB at IC20, at 0.5 µM",-13.9% and 7.53%
same,inhibition,"[11]; measured here: combo with cisplatin at IC20, at 0.5 µM",-2.89% and -3%
CN1CCN(c2c(F)cc3c(=O)c(C(=O)O)cn4c3c2SCC4)CC1,fold change,[1]; [13],0.974 (inactive) and 0.992 (inactive) and 0.895 (inactive)
same,fold change,[1]; [14],0.702 and 1.33 and 0.919
same,cell count,[1]; [15],7420 and 9770 and 9480
same,cell count,[1]; [16],7610 and 9850 and 10600
same,z-score,[2]; [17],0.206 (inactive) and 0.665 (inactive)
same,z-score,[2]; [18],0.617 and -0.349
same,remaining NAD,[3],10 nM (inactive)
same,z-score,[4],-0.175 (inactive) and 0.05 (inactive)
COc1cc(N)c(Cl)cc1C(=O)NC1CCN(Cc2ccccc2)CC1,fold change,[1]; [13],0.86 (inactive)
same,fold change,[1]; [14],0.965
same,cell count,[1]; [15],7810
same,cell count,[1]; [16],9080
same,z-score,[2]; [17],0.473 (inactive)
same,z-score,[2]; [18],0.069
same,luciferase signal,[12],48 AU (inactive)
